Data reported in PubChem BioAssay AID1159580 (chemical genetic matrix, 2015).
Out of some 5,500 compounds screened, about 2,000 (36%) were called active. About 18% were inconclusive and are not listed. Rule as the data show it: active = normalized growth mostly below about 0.91 (no sharp cut-off); inconclusive = no clear call, values can overlap the other calls; inactive = mostly above about 0.92. This is one part of the list.

Assay: chemical genetic growth profiling, strain panel (AID 1159580);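 also: tested at 20 µM; growth read once vehicle control cultures reached saturation at 30 °C; 1 = growth at the plate median or of vehicle wells; lower values mean less growth of the strain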
Settings: S. cerevisiae deletion strains, growth OD
[1] = locus YHR030C, strain SLT2, active compounds read low

Measured: normalized growth

O=C1ON=C(c2ccccc2)/C1=C/c1ccc(Cl)cc1
active: locus YAL013W, strain DEP1, active compounds read low 0.174 | locus YBR229C, strain ROT2, active compounds read low 0.145 | locus YDL101C, strain DUN1, active compounds read low 0.203 | locus YDL134C, strain PPH21, active compounds read low 0.77 | locus YEL061C, strain CIN8, active compounds read low 0.637 | locus YGR078C, strain PAC10, active compounds read low 0.138 | [1] 0.16 | locus YHR087W, strain rtc3, active compounds read low 0.172 | locus YJR043C, strain POL32, active compounds read low 0.198 | locus YJR075W, strain HOC1, active compounds read low 0.129 | locus YKL190W, strain CNB1, active compounds read low 0.523 | locus YLR039C, strain RIC1, active compounds read low 0.782 | locus YLR058C, strain SHM2 (second series), active compounds read low 0.311 | locus YLR085C, strain ARP6, active compounds read low 0.297 | locus YML094W, strain GIM5, active compounds read low 0.584 | locus YMR219W, strain ESC1, active compounds read low 0.172 | locus YNL153C, strain GIM3, active compounds read low 0.105 | locus YNL298W, strain CLA4 (second series), active compounds read low 0.481 | locus YNL322C, strain KRE1, active compounds read low 0.472 | locus YNR030W, strain Alg12, active compounds read low 0.462 | locus YPL055C, strain LGE1, active compounds read low 0.11 | locus YPL241C, strain CIN2, active compounds read low 0.331 | locus YPR135W, strain CTF4, active compounds read low 0.294
inactive: locus YLR262C, strain YPT6, active compounds read low 0.834

COc1cccc2c1C(=O)c1c(O)c3c(c(O)c1C2=O)C[C@@](O)(C(=O)CO)C[C@@H]3OC1C[C@H](N)[C@H](O)[C@H](C)O1 (some centres not stated)
active: locus YAL021C, strain ccr4, active compounds read low 0.166 | locus YAL026C, strain drs2, active compounds read low 0.696 | locus YAL030W, strain snc1, active compounds read low 0.691 | locus YBL061C, strain skt5, active compounds read low 0.708 | locus YBR009C, strain hhf1, active compounds read low 0.282 | locus YBR023C, strain chs3, active compounds read low 0.676 | locus YBR231C, strain swc5, active compounds read low 0.342 | locus YBR279W, strain paf1, active compounds read low 0.681 | locus YCL011C, strain gbp2, active compounds read low 0.636 | locus YCL016C, strain dcc1, active compounds read low 0.37 | locus YCL069W, strain vba3, active compounds read low 0.718 | locus YCR088W, strain abp1, active compounds read low 0.767 | locus YDL005C, strain med2, active compounds read low 0.701 | locus YDL040C, strain nat1, active compounds read low 0.762 | locus YDR001C, strain nth1, active compounds read low 0.878 | locus YDR069C, strain doa4, active compounds read low 0.595 | locus YDR137W, strain rgp1, active compounds read low 0.572 | locus YDR159W, strain sac3, active compounds read low 0.221 | locus YDR195W, strain ref2 1.23 [resistant] | locus YDR297W, strain sur2, active compounds read low 0.606 | locus YDR334W, strain swr1, active compounds read low 0.337 | locus YDR335W, strain msn5, active compounds read low 0.431 | locus YEL003W, strain gim4, active compounds read low 0.603 | locus YEL037C, strain rad23, active compounds read low 0.864 | locus YEL061C, strain CIN8 (second series), active compounds read low 0.607 | locus YER015W, strain faa2, active compounds read low 0.49 | locus YER016W, strain bim1, active compounds read low 0.481 | locus YER111C, strain swi4, active compounds read low 0.766 | locus YER155C, strain BEM2 (second series), active compounds read low 0.515 | locus YFR010W, strain ubp6, active compounds read low 0.65 | locus YGL167C, strain pmr1, active compounds read low 0.905 | locus YGL227W, strain vid30, active compounds read low 0.429 | locus YGL240W, strain doc1, active compounds read low 0.246 | locus YGL253W, strain hxk2, active compounds read low 0.247 | locus YHR013C, strain ard1, active compounds read low 0.35 | locus YHR027C, strain rpn1, active compounds read low 0.496 | [1] 0.778 | locus YHR079C, strain IRE1, active compounds read low 0.79 | locus YHR142W, strain chs7, active compounds read low 0.538 | locus YJL092W, strain hpr5, active compounds read low 0.691 | locus YJL095W, strain BCK1 (second series), active compounds read low 0.622 | locus YJL095W, strain BCK1, active compounds read low 0.781 | locus YJL115W, strain asf1, active compounds read low 0.319 | locus YJL129C, strain trk1, active compounds read low 0.138 | locus YJL154C, strain vps35, active compounds read low 0.732 | locus YJL164C, strain tpk1, active compounds read low 0.439 | locus YJL166W, strain qcr8, active compounds read low 0.302 | locus YJL187C, strain SWE1, active compounds read low 0.643 | locus YJR066W, strain TOR1, active compounds read low 0.787 | locus YKL160W, strain elf1, active compounds read low 0.56 | locus YKR026C, strain gcn3, active compounds read low 0.849 | locus YKR091W, strain srl3, active compounds read low 0.869 | locus YLL001W, strain dnm1, active compounds read low 0.545 | locus YLL026W, active compounds read low 0.623 | locus YLL041C, strain sdh2, active compounds read low 0.602 | locus YLR027C, strain aat2, active compounds read low 0.543 | locus YLR113W, strain HOG1, active compounds read low 0.779 | locus YLR221C, strain rsa3, active compounds read low 0.475 | locus YLR258W, strain gsy2, active compounds read low 0.565 | locus YLR262C, strain YPT6 (second series), active compounds read low 0.533 | locus YLR320W, strain mms22, active compounds read low 0.176 | locus YLR342W, strain FKS1, active compounds read low 0.622 | locus YLR357W, strain rsc2, active compounds read low 0.49 | locus YLR370C, strain arc18, active compounds read low 0.902 | locus YLR384C, strain iki3, active compounds read low 0.651 | locus YML120C, strain ndi1, active compounds read low 0.676 | locus YMR058W, strain fet3, active compounds read low 0.509 | locus YMR129W, active compounds read low 0.828 | locus YMR205C, strain PFK2, active compounds read low 0.513 | locus YMR231W, strain pep5, active compounds read low 0.246 | locus YNL071W, strain lat1, active compounds read low 0.272 | locus YNL183C, strain NPR1, active compounds read low 0.801 | locus YNL209W, strain ssb2, active compounds read low 0.656 | locus YNL248C, strain rpa49, active compounds read low 0.107 | locus YNL322C, strain KRE1 (second series), active compounds read low 0.886 | locus YNR049C, strain mso1, active compounds read low 0.798 | locus YOR001W, strain rrp6, active compounds read low 0.469 | locus YOR070C, strain gyp1, active compounds read low 0.569 | locus YOR080W, strain dia2, active compounds read low 0.627 | locus YOR083W, strain WHI5, active compounds read low 0.572 | locus YOR106W, strain vam3, active compounds read low 0.214 | locus YOR231W, strain MKK1, active compounds read low 0.815 | locus YOR265W, strain rbl2, active compounds read low 0.619 | locus YOR270C, strain vph1, active compounds read low 0.24 | locus YOR290C, strain snf2, active compounds read low 0.589 | locus YPL051W, strain arl3, active compounds read low 0.481 | locus YPL078C, strain atp4, active compounds read low 0.534 | locus YPL240C, strain hsp82, active compounds read low 0.544 | locus YPL256C, strain CLN2, active compounds read low 0.757
inactive: locus YBR171W, strain sec66, active compounds read low 0.928 | locus YDR392W, strain spt3, active compounds read low 0.919 | locus YGL173C, strain kem1, active compounds read low 1.01 | locus YPL106C, strain sse1, active compounds read low 1.14
